We go through eleven molecules from the supplement of paper PMC13380429.

The subject of assay [1] is Vero E6 infected with SARS-CoV-2. Nature of the assay: morphology score (similarity to uninfected cells); higher = more like uninfected cells. To be noted: 24 h.
Assay [2] has the same test system. The assay can be described thus: SARS-CoV-2 infection rate relative to infected DMSO; higher = more infection, active = 60 or less. To be noted: 24 h.

Each structure is given as a SMILES string.

`C/C(=N\NC(=O)C(NC(=O)c1ccccc1)c1n[nH]c(=O)c2ccccc12)c1cccc(Br)c1` (configuration not stated) (10 µM): the morphology score in assay [1] came out at 0.029. Besides, the SARS-CoV-2 infection rate in assay [2] is 98.5% (inactive).

Regarding `O=NO` [sodium-nitrite] (10 µM), the morphology score in assay [1] amounted to 0.176. Further, the SARS-CoV-2 infection rate in assay [2] is 108% (inactive).

In assay [1], `CCCCCCCC/C=C/CCCCCCCC(=O)OC[C@H]1O[C@@H](n2ccc(N)nc2=O)C(F)(F)[C@@H]1O` [gemcitabine-elaidate] (0.833333 µM) gave a morphology score of 0.0895. In addition, the SARS-CoV-2 infection rate in assay [2] is 112% (inactive).

On to `CN1C(=O)/C(=C2/C(=O)Nc3ccccc32)c2ccccc21` [meisoindigo] (0.833333 µM), for which, in assay [1], the morphology score stood at 0.0882. In assay [2], the SARS-CoV-2 infection rate is 96.5% (inactive).

In the case of `Cc1cn([C@H]2C=C[C@@H](CO)O2)c(=O)[nH]c1=O` [stavudine] (10 µM), the morphology score in assay [1] was 0.031. Also, the SARS-CoV-2 infection rate in assay [2] was 106% (inactive).

`O=C(NCCO)c1cc(C(=O)NCCO)cc(C(=O)NCCO)c1` (10 µM) displayed a morphology score in assay [1] of 0.0411. Further, the SARS-CoV-2 infection rate in assay [2] was 102% (inactive).

Turning to `C=CCNc1nc(NCC=C)nc(N2CCN(C(c3ccc(F)cc3)c3ccc(F)cc3)CC2)n1` [almitrine] (10 µM), the morphology score in assay [1] was found to be 0.136. Further, the SARS-CoV-2 infection rate in assay [2] was 101% (inactive).

`CC1(C)CCC(C)(C)c2cc(C3(c4ccc5cc(C(=O)O)ccc5c4)SCCS3)ccc21` (10 µM) showed a morphology score in assay [1] of 0.132. Further, the SARS-CoV-2 infection rate in assay [2] was 98% (inactive).

Regarding `O=C(Nc1c[nH]nc1-c1nc2ccc(CN3CCOCC3)cc2[nH]1)NC1CC1` (0.833333 µM), in assay [1], the morphology score was found to be 0.0293. Further, the SARS-CoV-2 infection rate in assay [2] was 118% (inactive).

For the molecule `O=c1[nH]c2ccccc2n1CCCN1CCN(C(c2ccccc2)c2ccccc2)CC1` [oxatomide] (10 µM), the morphology score in assay [1] was -0.0451. Besides, in assay [2], the SARS-CoV-2 infection rate was 106% (inactive).

`Oc1ccc2c(c1)CC[C@H](c1ccccc1)[C@@H]2c1ccc(OCCN2CCCC2)cc1` [lasofoxifene] (0.833333 µM) returned a morphology score in assay [1] of 0.106. The SARS-CoV-2 infection rate in assay [2] was 97% (inactive).
